# Reference: publication PMC7862700, “An all-to-all approach to the identification of sequence-specific readers for epigenetic DNA modifications on cytosine”
# Experiments:
# Assay in all cases: DAPPL (digital affinity profiling via proximity ligation, sequencing); 10 mM Tris-HCl pH 7.5, 50 mM NaCl, 1 mM DTT, 4% glycerol, room temperature, 30 min; GST-TFs on glutathione beads, 16-mer random dsDNA library, 0.1% formaldehyde crosslink after washing; high values mean tight binding
# [1] = biological target: T1, FLI1 (Homo sapiens, UniProt Q01543 1-452); settings: protein: recombinant; tags: N-terminal GST; dsDNA, one strand shown
# T1 sequence: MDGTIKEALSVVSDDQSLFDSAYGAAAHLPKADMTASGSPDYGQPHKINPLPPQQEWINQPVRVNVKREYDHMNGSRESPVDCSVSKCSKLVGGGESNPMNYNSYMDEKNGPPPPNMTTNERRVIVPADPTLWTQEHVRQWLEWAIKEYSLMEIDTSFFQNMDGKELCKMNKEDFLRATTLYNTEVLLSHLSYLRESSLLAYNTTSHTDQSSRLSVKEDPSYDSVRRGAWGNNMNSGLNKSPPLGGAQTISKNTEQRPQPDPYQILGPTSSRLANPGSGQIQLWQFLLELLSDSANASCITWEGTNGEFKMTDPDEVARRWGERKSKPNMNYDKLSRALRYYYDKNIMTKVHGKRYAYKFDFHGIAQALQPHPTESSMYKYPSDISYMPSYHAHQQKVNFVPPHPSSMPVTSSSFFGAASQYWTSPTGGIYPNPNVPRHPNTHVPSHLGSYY
# Outline: (§1)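 A tag-only sample was pooled with DNA-barcoded human transcription factors that had been expressed in yeast as GST fusions and captured on glutathione beads. The pools were incubated for 30 min at room temperature with 200 nmole of a random double-stranded 16-mer DNA library in Tris/NaCl/DTT/glycerol buffer, then washed, crosslinked with 0.1% formaldehyde, proximity-ligated (BsaI/T4 ligase, 1 h, 37 °C), PCR-amplified and sequenced on an Illumina NextSeq500. Binding signal is each hexamer's read frequency for a factor divided by its frequency for the tag-only sample.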
# [2] = biological target: T2, ELK1 (Homo sapiens, UniProt P19419 1-428); settings: protein: recombinant; tags: N-terminal GST; dsDNA, one strand shown
# T2 sequence: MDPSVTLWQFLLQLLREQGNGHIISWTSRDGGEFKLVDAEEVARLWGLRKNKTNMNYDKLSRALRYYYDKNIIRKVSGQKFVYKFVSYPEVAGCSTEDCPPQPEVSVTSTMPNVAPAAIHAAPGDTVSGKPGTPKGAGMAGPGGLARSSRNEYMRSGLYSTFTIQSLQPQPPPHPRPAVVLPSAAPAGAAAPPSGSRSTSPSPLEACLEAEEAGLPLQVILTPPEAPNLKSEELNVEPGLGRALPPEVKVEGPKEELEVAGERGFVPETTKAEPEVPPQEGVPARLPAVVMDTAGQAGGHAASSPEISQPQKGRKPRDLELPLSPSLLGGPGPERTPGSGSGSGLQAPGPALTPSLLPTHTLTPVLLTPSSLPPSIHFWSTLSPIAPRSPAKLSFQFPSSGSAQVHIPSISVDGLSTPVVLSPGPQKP
# Outline: as §1
# [3] = biological target: T3, GABPA (Homo sapiens, UniProt Q06546 1-454); settings: protein: recombinant; tags: N-terminal GST; dsDNA, one strand shown
# T3 sequence: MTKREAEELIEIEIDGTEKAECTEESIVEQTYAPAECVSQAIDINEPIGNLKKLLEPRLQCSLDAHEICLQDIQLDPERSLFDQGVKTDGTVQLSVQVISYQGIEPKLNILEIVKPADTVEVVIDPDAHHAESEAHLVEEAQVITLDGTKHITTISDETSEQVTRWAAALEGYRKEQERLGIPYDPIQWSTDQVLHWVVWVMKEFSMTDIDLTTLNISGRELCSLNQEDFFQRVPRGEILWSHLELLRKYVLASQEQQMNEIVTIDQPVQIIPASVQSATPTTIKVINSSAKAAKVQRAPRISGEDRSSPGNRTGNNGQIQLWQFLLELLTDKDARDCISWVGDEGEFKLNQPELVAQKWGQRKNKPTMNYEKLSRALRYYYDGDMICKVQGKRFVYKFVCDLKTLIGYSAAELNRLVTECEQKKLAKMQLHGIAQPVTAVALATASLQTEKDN
# Outline: as §1
# [4] = biological target: T4, ERG (Homo sapiens, UniProt P11308 1-479); settings: protein: recombinant; tags: N-terminal GST; dsDNA, one strand shown
# T4 sequence: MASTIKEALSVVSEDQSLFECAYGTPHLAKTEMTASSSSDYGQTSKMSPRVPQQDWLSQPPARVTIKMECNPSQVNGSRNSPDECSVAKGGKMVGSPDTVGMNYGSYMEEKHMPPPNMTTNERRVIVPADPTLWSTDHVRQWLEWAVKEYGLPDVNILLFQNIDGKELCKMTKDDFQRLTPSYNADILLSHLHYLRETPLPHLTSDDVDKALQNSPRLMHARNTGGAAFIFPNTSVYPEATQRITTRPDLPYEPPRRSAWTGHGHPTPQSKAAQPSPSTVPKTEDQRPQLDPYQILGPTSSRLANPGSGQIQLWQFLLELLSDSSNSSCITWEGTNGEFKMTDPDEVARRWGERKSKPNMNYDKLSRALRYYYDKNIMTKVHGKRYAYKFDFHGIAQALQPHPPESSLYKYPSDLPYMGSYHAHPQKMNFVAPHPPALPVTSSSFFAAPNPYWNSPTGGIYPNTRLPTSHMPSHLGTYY
# Outline: as §1
# [5] = biological target: ELF1 (Homo sapiens, UniProt P32519 1-619); settings: protein: recombinant; tags: N-terminal GST; dsDNA, one strand shown
# Sequence of ELF1 (P32519 whole entry): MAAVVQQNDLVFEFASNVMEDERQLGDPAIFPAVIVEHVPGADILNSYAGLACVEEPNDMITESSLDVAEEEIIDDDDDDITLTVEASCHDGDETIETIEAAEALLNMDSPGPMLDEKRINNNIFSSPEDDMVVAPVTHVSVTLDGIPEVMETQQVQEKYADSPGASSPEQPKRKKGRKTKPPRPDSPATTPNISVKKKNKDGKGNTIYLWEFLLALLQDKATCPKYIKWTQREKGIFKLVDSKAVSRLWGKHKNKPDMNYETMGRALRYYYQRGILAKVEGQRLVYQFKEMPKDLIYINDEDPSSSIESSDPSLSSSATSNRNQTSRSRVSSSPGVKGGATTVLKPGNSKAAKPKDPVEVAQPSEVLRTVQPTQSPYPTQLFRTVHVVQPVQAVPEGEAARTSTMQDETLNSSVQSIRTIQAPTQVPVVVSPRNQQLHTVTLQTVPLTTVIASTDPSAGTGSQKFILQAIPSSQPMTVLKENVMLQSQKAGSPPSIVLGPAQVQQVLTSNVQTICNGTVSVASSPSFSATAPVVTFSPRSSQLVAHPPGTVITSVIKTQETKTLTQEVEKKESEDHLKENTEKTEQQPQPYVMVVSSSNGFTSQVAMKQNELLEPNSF
# Outline: as §1
# [6] = biological target: T5, EHF (Homo sapiens, UniProt Q9NZC4 1-300); settings: protein: recombinant; tags: N-terminal GST; dsDNA, one strand shown
# T5 sequence: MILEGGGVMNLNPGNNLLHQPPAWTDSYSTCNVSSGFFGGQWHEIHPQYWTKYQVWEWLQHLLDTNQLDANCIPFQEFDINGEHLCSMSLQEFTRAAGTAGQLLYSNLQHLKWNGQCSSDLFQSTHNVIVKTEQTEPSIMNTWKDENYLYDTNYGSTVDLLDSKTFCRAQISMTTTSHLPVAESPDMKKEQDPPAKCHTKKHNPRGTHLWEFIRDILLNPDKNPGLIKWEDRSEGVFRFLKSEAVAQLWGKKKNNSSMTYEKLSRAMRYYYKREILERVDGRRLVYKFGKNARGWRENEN
# Outline: as §1
# [7] = biological target: SPI1 (Homo sapiens, UniProt P17947 1-270); settings: protein: recombinant; tags: N-terminal GST; dsDNA, one strand shown
# Outline: as §1
# [8] = biological target: SPIB (Homo sapiens, UniProt Q01892 1-262); settings: protein: recombinant; tags: N-terminal GST; dsDNA, one strand shown
# Sequence of SPIB (Q01892 whole entry): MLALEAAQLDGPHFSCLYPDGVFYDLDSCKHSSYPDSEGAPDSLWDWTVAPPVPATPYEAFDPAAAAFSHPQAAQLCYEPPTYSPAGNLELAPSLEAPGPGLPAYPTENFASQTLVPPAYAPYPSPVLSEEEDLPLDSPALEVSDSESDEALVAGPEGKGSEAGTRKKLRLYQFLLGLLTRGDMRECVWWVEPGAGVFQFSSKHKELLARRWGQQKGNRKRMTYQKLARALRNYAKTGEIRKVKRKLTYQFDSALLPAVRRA
# Outline: as §1
# [9] = biological target: T6, ELK3 (Homo sapiens, UniProt P41970 1-407); settings: protein: recombinant; tags: N-terminal GST; dsDNA, one strand shown
# T6 sequence: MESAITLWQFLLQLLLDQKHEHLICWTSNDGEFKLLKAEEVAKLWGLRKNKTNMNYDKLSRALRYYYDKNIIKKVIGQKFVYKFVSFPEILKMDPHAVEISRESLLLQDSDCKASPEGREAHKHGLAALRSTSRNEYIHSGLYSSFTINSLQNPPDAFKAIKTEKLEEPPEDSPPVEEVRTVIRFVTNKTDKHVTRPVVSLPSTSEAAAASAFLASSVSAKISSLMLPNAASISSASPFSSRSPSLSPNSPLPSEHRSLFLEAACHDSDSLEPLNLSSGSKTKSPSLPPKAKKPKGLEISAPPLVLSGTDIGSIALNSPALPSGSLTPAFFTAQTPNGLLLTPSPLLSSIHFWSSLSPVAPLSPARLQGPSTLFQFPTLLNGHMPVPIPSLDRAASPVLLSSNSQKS
# Outline: as §1
# [10] = biological target: T7, FEV (Homo sapiens, UniProt Q99581 1-238); settings: protein: recombinant; tags: N-terminal GST; dsDNA, one strand shown
# T7 sequence: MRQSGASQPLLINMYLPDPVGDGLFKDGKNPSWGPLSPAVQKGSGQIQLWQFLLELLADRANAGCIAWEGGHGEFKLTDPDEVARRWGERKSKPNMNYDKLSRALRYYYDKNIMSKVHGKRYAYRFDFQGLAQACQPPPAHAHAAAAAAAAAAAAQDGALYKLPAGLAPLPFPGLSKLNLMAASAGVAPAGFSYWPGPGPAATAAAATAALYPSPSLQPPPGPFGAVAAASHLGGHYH
# Outline: as §1
# [11] = biological target: ETV5 (Homo sapiens, UniProt P41161 1-510); settings: protein: recombinant; tags: N-terminal GST; dsDNA, one strand shown
# Sequence of ETV5 (P41161 whole entry): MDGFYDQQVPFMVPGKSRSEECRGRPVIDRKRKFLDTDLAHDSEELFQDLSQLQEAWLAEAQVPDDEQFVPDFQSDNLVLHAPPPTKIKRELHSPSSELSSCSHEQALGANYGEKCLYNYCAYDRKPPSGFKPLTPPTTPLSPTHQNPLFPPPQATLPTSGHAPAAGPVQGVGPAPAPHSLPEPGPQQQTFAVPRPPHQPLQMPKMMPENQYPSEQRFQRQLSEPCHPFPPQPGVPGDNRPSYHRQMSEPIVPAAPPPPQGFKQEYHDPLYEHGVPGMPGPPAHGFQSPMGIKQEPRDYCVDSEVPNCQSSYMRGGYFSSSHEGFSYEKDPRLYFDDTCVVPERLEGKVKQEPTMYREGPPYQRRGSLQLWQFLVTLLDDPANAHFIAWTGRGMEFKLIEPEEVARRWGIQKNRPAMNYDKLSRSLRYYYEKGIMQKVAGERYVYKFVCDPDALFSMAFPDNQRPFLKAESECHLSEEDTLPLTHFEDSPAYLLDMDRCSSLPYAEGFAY
# Outline: as §1
# [12] = biological target: HSF1 (Homo sapiens, UniProt Q00613 1-529); settings: protein: recombinant; tags: N-terminal GST; chain copies: 3; dsDNA, one strand shown
# Sequence of HSF1 (Q00613 whole entry): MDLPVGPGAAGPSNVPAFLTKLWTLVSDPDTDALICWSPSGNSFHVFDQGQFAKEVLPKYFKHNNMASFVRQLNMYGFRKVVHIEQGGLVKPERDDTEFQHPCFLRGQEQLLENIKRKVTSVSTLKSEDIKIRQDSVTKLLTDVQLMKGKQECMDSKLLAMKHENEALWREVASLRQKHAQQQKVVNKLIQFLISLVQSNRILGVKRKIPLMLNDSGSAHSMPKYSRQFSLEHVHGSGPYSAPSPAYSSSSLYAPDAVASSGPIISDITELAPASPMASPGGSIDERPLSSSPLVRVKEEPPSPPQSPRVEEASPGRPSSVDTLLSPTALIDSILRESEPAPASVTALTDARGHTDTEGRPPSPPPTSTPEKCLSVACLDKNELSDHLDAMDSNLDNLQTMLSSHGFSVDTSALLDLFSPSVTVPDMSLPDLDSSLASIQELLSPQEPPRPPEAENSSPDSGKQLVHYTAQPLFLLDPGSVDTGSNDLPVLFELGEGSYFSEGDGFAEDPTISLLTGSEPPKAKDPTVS
# Outline: as §1
# [13] = biological target: T8, SPIC (Homo sapiens, UniProt Q8N5J4 1-248); settings: protein: recombinant; tags: N-terminal GST; dsDNA, one strand shown
# T8 sequence: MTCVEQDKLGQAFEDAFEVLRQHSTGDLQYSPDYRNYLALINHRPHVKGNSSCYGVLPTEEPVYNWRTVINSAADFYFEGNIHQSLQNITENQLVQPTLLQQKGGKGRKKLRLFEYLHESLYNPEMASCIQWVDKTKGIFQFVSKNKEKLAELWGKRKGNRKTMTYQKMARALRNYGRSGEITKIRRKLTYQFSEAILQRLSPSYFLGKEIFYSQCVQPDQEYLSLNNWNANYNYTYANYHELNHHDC
# Outline: as §1
# [14] = biological target: ELF4 (Homo sapiens, UniProt Q99607 1-663); settings: protein: recombinant; tags: N-terminal GST; dsDNA, one strand shown
# Sequence of ELF4 (Q99607 whole entry): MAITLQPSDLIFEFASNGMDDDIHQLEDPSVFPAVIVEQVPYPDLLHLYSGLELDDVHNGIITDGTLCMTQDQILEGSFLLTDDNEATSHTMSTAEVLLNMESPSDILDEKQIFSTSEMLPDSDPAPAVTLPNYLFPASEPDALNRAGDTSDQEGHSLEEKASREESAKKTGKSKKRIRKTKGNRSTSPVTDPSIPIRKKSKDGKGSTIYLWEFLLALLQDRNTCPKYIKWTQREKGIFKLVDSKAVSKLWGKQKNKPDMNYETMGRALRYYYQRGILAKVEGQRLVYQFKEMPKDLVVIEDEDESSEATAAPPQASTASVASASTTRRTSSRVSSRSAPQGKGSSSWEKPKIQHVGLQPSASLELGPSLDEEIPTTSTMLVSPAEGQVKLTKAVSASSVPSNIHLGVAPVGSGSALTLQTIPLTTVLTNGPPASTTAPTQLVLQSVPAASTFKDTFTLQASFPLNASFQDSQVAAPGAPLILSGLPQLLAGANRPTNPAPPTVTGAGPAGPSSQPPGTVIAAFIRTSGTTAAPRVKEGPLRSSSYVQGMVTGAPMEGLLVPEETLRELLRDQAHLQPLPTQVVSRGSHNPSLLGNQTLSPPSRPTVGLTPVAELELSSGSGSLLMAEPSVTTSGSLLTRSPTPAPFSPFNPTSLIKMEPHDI
# Outline: as §1
# [15] = biological target: T9, ELK4 (Homo sapiens, UniProt P28324-2 1-405); settings: protein: recombinant; tags: N-terminal GST; dsDNA, one strand shown
# T9 sequence: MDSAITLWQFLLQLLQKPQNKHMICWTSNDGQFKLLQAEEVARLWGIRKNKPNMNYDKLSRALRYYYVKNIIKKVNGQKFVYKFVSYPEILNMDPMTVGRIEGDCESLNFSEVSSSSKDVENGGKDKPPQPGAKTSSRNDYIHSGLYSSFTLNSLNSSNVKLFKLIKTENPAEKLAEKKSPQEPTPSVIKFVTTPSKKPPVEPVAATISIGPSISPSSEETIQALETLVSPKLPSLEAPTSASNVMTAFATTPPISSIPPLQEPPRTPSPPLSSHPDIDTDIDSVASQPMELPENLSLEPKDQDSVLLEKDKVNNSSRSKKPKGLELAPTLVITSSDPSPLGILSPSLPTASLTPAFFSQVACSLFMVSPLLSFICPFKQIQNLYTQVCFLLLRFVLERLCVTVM
# Outline: as §1
# [16] = biological target: T10, ETV2 (Homo sapiens, UniProt O00321 1-342); settings: protein: recombinant; tags: N-terminal GST; dsDNA, one strand shown
# T10 sequence: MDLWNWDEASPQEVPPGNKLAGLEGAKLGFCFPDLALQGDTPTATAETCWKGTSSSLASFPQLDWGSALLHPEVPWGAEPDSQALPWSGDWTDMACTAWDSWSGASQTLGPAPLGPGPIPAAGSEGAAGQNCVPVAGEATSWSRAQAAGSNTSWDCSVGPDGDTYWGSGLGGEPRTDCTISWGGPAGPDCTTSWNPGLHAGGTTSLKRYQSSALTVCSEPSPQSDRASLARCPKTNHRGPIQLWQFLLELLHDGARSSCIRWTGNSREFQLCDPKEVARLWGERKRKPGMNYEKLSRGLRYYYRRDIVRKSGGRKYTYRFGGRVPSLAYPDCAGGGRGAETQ
# Outline: as §1
# [17] = biological target: T11, ELF3 (Homo sapiens, UniProt P78545 1-371); settings: protein: recombinant; tags: N-terminal GST; dsDNA, one strand shown
# T11 sequence: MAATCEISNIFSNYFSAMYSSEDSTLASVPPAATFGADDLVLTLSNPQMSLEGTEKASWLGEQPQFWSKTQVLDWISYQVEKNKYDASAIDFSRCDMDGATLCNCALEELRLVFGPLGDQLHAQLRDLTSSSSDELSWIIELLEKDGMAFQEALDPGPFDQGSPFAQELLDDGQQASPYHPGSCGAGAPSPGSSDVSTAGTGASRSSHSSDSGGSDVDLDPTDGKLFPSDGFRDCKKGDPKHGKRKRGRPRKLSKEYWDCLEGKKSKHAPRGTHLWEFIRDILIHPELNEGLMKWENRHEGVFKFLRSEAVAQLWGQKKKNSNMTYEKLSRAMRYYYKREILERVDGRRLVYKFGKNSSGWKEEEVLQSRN
# Outline: as §1
# [18] = biological target: CRX (Homo sapiens, UniProt O43186 1-299); settings: protein: recombinant; tags: N-terminal GST; dsDNA, one strand shown
# Sequence of CRX (O43186 whole entry): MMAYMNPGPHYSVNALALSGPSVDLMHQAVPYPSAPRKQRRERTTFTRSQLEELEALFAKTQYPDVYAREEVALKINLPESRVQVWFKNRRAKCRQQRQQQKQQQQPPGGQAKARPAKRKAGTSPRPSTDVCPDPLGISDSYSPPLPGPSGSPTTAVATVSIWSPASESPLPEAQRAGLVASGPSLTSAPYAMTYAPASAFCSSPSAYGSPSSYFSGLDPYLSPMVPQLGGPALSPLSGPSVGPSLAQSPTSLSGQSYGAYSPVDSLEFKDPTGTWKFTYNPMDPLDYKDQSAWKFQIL
# Outline: as §1
# [19] = biological target: ETV1 (Homo sapiens, UniProt P50549 1-477); settings: protein: recombinant; tags: N-terminal GST; dsDNA, one strand shown
# Sequence of ETV1 (P50549 whole entry): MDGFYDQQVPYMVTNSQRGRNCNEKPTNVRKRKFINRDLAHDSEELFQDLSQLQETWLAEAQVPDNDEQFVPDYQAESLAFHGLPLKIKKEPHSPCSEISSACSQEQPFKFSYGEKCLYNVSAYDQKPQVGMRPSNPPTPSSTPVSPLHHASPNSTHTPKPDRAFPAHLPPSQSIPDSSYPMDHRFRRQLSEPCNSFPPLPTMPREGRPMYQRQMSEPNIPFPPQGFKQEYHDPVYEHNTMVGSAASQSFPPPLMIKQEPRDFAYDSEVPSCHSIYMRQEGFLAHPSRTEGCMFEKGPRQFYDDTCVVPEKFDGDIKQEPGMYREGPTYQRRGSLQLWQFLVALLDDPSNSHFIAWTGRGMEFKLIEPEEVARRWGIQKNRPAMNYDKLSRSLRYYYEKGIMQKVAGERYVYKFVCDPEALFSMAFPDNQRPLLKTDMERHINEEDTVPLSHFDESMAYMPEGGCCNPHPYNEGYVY
# Outline: as §1
sequence,measurement,setting,value
TCTTAA,binding signal,[1],"1.18 fold enrichment (6-mer frequency, TF over GST control)"
same,binding signal,[2],"1.13 fold enrichment (6-mer frequency, TF over GST control)"
same,binding signal,[3],"1.16 fold enrichment (6-mer frequency, TF over GST control)"
same,binding signal,[4],"1.21 fold enrichment (6-mer frequency, TF over GST control)"
same,binding signal,[5],"1.23 fold enrichment (6-mer frequency, TF over GST control)"
same,binding signal,[6],"1.09 fold enrichment (6-mer frequency, TF over GST control)"
same,binding signal,[7],"1.23 fold enrichment (6-mer frequency, TF over GST control)"
same,binding signal,[8],"1.23 fold enrichment (6-mer frequency, TF over GST control)"
same,binding signal,[9],"1.23 fold enrichment (6-mer frequency, TF over GST control)"
same,binding signal,[10],"1.24 fold enrichment (6-mer frequency, TF over GST control)"
same,binding signal,[11],"1.2 fold enrichment (6-mer frequency, TF over GST control)"
same,binding signal,[12],"1.88 fold enrichment (6-mer frequency, TF over GST control)"
same,binding signal,[13],"1.2 fold enrichment (6-mer frequency, TF over GST control)"
same,binding signal,[14],"1.19 fold enrichment (6-mer frequency, TF over GST control)"
same,binding signal,[15],"1.18 fold enrichment (6-mer frequency, TF over GST control)"
same,binding signal,[16],"1.25 fold enrichment (6-mer frequency, TF over GST control)"
same,binding signal,[17],"1.24 fold enrichment (6-mer frequency, TF over GST control)"
same,binding signal,[18],"2.69 fold enrichment (6-mer frequency, TF over GST control)"
same,binding signal,[19],"1.12 fold enrichment (6-mer frequency, TF over GST control)"
